# In PubChem BioAssay (NCATS):
# Records with an inconclusive call do not appear. Where a call stands in place of a potency, no number is given. Activity calls are given as the source filed them. Unless noted, the call rests on the fitted dose curve; in most records, active means well fitted curve in the direction sought with a large enough effect; inconclusive means small, poorly fitted or top-dose-only effect, or another doubt; inactive means no such curve, though single readings can be large; an effect the other way counts as inactive or inconclusive.
# Experiments:
# [1] = MultiTox-Fluor Cytotoxicity Assay - LYMP1-001 - Dead Cells (AID 946)
# Outline: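 Seed 2500 LYMP1-001 cells/well, incubate 5 hr at 37 C; add compound, 16 hr at 37 C; add MultiTox-Fluor reagent, 60 min RT; read dead-cell fluorescence Ex/Em=485/520. Normalize to DMSO and 15 uM tetraoctylammonium bromide.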
# [2] = MultiTox-Fluor Cytotoxicity Assay - LYMP1-001 - Live Cells (AID 947)
# [3] = Cell Viability - LYMP1-002 - Assay at 16 hr (AID 948)
# Outline: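 In this qHTS, lymphoblastoid LYMP1-002 cells (human) receive compounds for 16 hr at 37 C. Viability is taken from CellTiter-Glo ATP luminescence, and AC50 derives from standard Hill fits.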
# [4] = MultiTox-Fluor Cytotoxicity Assay - LYMP1-002 - Live Cells (AID 955)
# Outline: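 Human lymphoblastoid LYMP1-002 cells, 2500/well in complete medium, rested 5 hr at 37 C, then exposed to compounds for 16 hr at 37 C. Live-cell protease cleavage of GF-AFC read by fluorescence (Ex/Em 405/510) after 60 min at room temperature; AC50 from Hill fits.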
# [5] = MultiTox-Fluor Cytotoxicity Assay - LYMP1-003 - Dead Cells (AID 961); further: nearly all actives have a fitted effect of over 70% in size
# Outline: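 LYMP1-003 lymphoblastoid, 2500 cells/well, 5 hr settle then 16 hr cpd at 37 C; MultiTox-Fluor reagent 60 min RT; Ex/Em 485/520 dead-cell signal; norm. DMSO = 0%, 15 uM tetraoctylammonium bromide = 100%; Hill AC50.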
# [6] = MultiTox-Fluor Cytotoxicity Assay - LYMP1-003 - Live Cells (AID 962);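 further: cytotoxic hits lower the live-cell protease signal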
# Outline: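 LYMP1-003 human lymphoblastoid cells (2500/well) in complete medium were preincubated 5 hr at 37 C, then exposed to compounds for 16 hr at 37 C. Live-cell protease cleavage of GF-AFC read by fluorescence (Ex/Em 405/510); AC50 from Hill fits.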
# [7] = Cell Viability - LYMP1-003 - Assay at 24 hr (AID 963)
# Outline: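 Human lymphoblastoid LYMP1-003 cells (2500/well) were rested 5 hr at 37 C, then exposed to compounds in complete medium for 24 hr at 37 C. Cellular ATP was quantified by CellTiter-Glo luminescence, and AC50 values came from Hill fits of concentration-response data.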
# [8] = Cell Viability - LYMP1-003 - Assay at 40 hr (AID 964); further: series mostly up to about 92 µM; nearly all actives have a fitted effect of over 60% in size
# Outline: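 Human lymphoblastoid LYMP1-003 cells, 2500/well in complete medium, rested 5 hr at 37 C, then exposed to compounds for 40 hr at 37 C. Viability read as intracellular ATP by CellTiter-Glo luminescence; AC50 from Hill fits of concentration-response data.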
# [9] = target: Pyruvate kinase (Leishmania mexicana) (UniProt Q27686); assay: qHTS Validation Assay for Inhibitors of Leishmania Mexicana Pyruvate Kinase (AID 945)
# Outline: (§1)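 Purified LmPYK (E451W mutant, 0.2 nM) was incubated 1 h at room temperature with 0.5 mM PEP and 0.1 mM ADP in 50 mM imidazole pH 7.2, 50 mM KCl, 7 mM MgCl2; ATP formed was read by PKLight luminescence, normalized to DMSO wells.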
# [10] = target: Pyruvate kinase PKM (Homo sapiens) (UniProt P14618); assay: qHTS Assay for Activators of Human Muscle Pyruvate Kinase (AID 954; active means well fitted curve in the direction sought with a large enough effect, not every such curve was filed as active)
# Outline: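 Reaction: 0.1 nM purified PKM2 with 0.5 mM phosphoenolpyruvate and 0.1 mM ADP, room temperature, 1 h. Readout: luciferase-based ATP luminescence after stop reagent. Activators judged against a 0.3 nM enzyme column.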
# [11] = Confirmation and Secondary Assay for Modulators of Hemoglobin Beta Chain Splicing at IVS2 705 locus (AID 930); further: potency means the concentration at half of the fitted maximal effect
# Outline: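 Restored EGFP fluorescence after 2-day compound exposure reports splicing correction in IVS2-705 EGFP reporter HeLa cells; positive control was 500 nM splice-blocking PNA oligo. Signal measured as well total peak GFP intensity (488 nm excitation).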
# [12] = target: Pyruvate kinase (Leishmania mexicana) (UniProt Q27686); assay: qHTS Validation Assay for Activators of Leishmania Mexicana Pyruvate Kinase (AID 959)
# Outline: as §1
# [13] = target: Muscarinic acetylcholine receptor M1 (Rattus norvegicus) (UniProt P08482); assay: qHTS Assay for Antagonists of Acetylcholine Muscarinic M1 Receptor: Measurement of IP-One Response (AID 944); further: nearly all actives have a fitted effect of over 75% in size
# Outline: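 CHO cells expressing rat M1 receptor, recovered overnight, were pre-incubated 10 min with compound, then stimulated 30 min with carbachol at EC80 (200 nM) in LiCl-containing buffer, pH 7.4. IP1 accumulation was read by HTRF (620/665 nm).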
# Muscarinic acetylcholine receptor M1 (Rattus norvegicus), sequence (P08482 whole entry, looked up): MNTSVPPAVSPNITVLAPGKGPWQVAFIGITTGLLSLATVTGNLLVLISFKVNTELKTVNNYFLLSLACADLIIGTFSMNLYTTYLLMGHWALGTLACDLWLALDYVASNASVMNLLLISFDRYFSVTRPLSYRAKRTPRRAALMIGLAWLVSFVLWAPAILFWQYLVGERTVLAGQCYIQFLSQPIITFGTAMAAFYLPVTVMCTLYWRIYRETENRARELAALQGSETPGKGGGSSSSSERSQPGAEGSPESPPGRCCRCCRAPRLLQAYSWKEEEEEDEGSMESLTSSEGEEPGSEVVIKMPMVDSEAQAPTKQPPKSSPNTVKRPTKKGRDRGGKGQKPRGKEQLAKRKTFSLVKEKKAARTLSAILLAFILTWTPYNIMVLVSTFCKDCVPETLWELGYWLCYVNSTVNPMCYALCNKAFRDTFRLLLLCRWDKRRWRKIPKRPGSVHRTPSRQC
# Pyruvate kinase (Leishmania mexicana), sequence (Q27686 2-499 E452W): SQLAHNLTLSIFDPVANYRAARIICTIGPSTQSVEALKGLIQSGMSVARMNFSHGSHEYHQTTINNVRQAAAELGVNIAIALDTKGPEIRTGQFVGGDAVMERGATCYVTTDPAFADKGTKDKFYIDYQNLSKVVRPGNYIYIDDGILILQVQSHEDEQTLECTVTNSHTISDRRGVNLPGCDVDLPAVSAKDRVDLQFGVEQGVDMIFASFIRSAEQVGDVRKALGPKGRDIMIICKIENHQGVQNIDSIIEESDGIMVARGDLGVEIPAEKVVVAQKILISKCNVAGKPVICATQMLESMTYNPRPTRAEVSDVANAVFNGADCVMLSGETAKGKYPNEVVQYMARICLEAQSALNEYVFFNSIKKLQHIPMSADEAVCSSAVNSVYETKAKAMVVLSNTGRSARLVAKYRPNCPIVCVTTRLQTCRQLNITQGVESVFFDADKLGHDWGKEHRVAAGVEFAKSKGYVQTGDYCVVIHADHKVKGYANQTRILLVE
# Pyruvate kinase PKM (Homo sapiens), sequence (P14618 whole entry, looked up): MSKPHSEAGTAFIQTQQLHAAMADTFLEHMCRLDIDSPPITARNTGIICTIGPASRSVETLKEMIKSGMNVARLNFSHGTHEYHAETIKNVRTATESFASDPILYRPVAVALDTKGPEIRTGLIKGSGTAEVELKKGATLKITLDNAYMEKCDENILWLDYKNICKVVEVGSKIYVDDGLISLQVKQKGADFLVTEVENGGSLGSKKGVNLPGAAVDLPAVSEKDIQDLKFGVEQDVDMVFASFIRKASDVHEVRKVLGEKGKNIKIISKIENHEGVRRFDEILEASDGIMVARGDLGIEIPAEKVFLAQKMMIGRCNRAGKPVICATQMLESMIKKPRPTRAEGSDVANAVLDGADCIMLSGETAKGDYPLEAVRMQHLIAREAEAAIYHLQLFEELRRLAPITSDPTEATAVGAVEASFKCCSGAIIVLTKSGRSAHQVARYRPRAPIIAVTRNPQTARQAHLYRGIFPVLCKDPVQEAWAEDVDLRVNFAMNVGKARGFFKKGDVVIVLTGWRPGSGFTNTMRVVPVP
structure (smiles),measurement,setting,value
CCCCC(CC)COC(=O)C(C#N)=C(c1ccccc1)c1ccccc1 (stereo not given),Potency,[1],inactive
same,Potency,[2],inactive
same,Potency,[3],inactive
same,Potency,[4],inactive
same,Potency,[5],inactive
same,Potency,[6],inactive
same,Potency,[7],inactive
same,Potency,[8],inactive
CC(=O)N1CCN(c2ccc(OC[C@H]3CO[C@](Cn4ccnc4)(c4ccc(Cl)cc4Cl)O3)cc2)CC1,Potency,[9],inactive
same,outcome,[10],inactive
O=C(NC(Cc1cc(=O)[nH]c2ccccc12)C(=O)O)c1ccc(Cl)cc1 (stereo not given),Potency,[11],inactive
Cc1ccc(S(=O)(=O)NC(=O)NN2CC3CCCC3C2)cc1 (stereo not given),Potency,[11],inactive
Nc1nc(Cl)nc2c1ncn2[C@H]1C[C@H](O)[C@@H](CO)O1,Potency,[11],inactive
CCN(CCO)CCCC(C)Nc1ccnc2cc(Cl)ccc12 (stereo not given),Potency,[11],inactive
O=c1ccc2ccc(O)c(O)c2o1,Potency,[9],inactive
same,outcome,[10],inactive
same,Potency,[12],15.8 µM (active)
O=C(c1ccccc1)c1ccc2n1CCC2C(=O)O (stereo not given),Potency,[11],inactive
O=c1c(O)c(-c2ccc(O)cc2O)oc2cc(O)cc(O)c12,Potency,[11],inactive
same,Potency,[13],inactive
same,Potency,[9],inactive
same,outcome,[10],inactive
same,Potency,[12],20 µM (active)
Oc1ccc(-c2nc(-c3ccc(F)cc3)c(-c3ccncc3)[nH]2)cc1,Potency,[13],inactive
same,Potency,[9],inactive
same,outcome,[10],inactive
CN1CCC(=C2c3ccccc3CCc3sccc32)CC1,Potency,[11],inactive
O=C(O)c1cn(-c2ccc(F)cc2)c2cc(N3CCNCC3)c(F)cc2c1=O,Potency,[11],inactive
Cc1cc(C2CCCCC2)n(O)c(=O)c1,Potency,[11],inactive
S=c1nc[nH]c2nc[nH]c12,Potency,[11],6.31 µM (active)
Cc1cccc(CN2CCN(C(c3ccccc3)c3ccc(Cl)cc3)CC2)c1 (stereo not given),Potency,[11],inactive
O=C1NC(=O)C(c2ccccc2[N+](=O)[O-])=C1Nc1ccc(O)c(Cl)c1,Potency,[9],inactive
same,outcome,[10],inactive
Cc1cc2c(s1)Nc1ccccc1N=C2N1CCN(C)CC1,Potency,[11],inactive
CN(C)CCc1c[nH]c2ccc(Cn3cncn3)cc12,Potency,[11],inactive
CC(C)c1ccc2c(c1)c(SC(C)(C)C)c(CC(C)(C)C(=O)O)n2Cc1ccc(Cl)cc1,Potency,[13],inactive
same,Potency,[9],inactive
same,outcome,[10],inactive
CC1Cc2ccccc2N1NC(=O)c1ccc(Cl)c(S(N)(=O)=O)c1 (stereo not given),Potency,[11],inactive
Cc1cc2cc3c(C)cc(=O)oc3c(C)c2o1,Potency,[11],inactive
